Rows were chosen to be rich in hits. Some 2.3% of all compounds tested hit in one or more screens of this group.
PfM18AAP inh-1 – PfM18AAP enzyme inhibition; recombinant PfM18AAP, H-Glu-NHMec fluorogenic cleavage; inhibition, % at 7.35 µM; actives 1.2% (n = 290,000); AID 1822;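 active means inhibition above the campaign mean inhibition over all tested compounds plus 3 SD, cut at about 28% in these data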;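 further: 0% = plate median of test compound wells and 100% = 2 mM ZnCl2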
DNA FID counter – fluorescent intercalator displacement, NS3 helicase counter-screen; DNA fluorescent intercalator displacement, fluorescence; inhibition, % at 7.9 µM; actives 0.17% (n = 290,000); in the data active means inhibition above about 37%;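 further: 0% = vehicle and 100% = reference compound; higher means more ethidium bromide displaced from hairpin DNA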
Rce1 inhib – yeast Ras-converting enzyme inhibition. Q03530. yeast membranes, quenched prenylated peptide cleavage fluorescence. calls only. actives 0.27% (n = 290,000). AID 2563;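 active means fall in fluorescence gain of 50% or more versus controls, with final raw signal at or below 3038400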;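 further: plate controls were neutral control wells for no effect and wells lacking membranes for full effect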
Kir21 inh – Kir2.1 (mouse) channel inhibition; P35561; HEK293-Kir2.1, FluxOR thallium flux fluorescence; active compounds read low; B-score at 10 µM; actives 0.85% (n = 310,000);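 active means fluorescence ratio B-score at or below minus 3 SD of library scores, with starting-brightness B-score within 2 SD, cut at about -4.2 in these data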;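 further: channel flux triggered by added potassium and thallium sulfate stimulus; B-score of peak minus minimum fluorescence over baseline after thallium stimulus; more negative B-score means stronger Kir2.1 block with less thallium influx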
Target sequence (P35561 whole entry, looked up): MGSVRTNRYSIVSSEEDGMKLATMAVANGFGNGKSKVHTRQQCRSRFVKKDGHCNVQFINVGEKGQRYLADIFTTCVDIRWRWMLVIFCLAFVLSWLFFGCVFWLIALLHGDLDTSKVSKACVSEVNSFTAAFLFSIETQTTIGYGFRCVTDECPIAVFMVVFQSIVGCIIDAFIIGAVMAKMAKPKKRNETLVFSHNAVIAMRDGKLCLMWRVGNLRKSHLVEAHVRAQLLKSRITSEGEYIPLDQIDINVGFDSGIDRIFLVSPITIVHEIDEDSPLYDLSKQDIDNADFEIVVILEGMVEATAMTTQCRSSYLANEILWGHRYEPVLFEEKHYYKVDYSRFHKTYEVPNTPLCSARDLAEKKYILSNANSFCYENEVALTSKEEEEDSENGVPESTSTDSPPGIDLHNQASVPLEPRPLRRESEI
PfM18AAP inh-2 – confirmation of Plasmodium falciparum M18 aspartyl aminopeptidase inhibitors; shares compounds with PfM18AAP inh-1; recombinant PfM18AAP, H-Glu-NHMec fluorogenic cleavage; inhibition, % at 7.35 µM; actives 28% (n = 2,400);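 active means mean inhibition over replicate wells above the hit cutoff set for the earlier primary screen, cut at about 29% in these data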;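 further: 0% = median of test compound wells and 100% = 2 mM ZnCl2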
CTSL1 confirm – counter-screen for PFM18AAP inhibitors: confirmation of human cathepsin L inhibitors; purified cathepsin L1, Z-Leu-Arg-MCA fluorescence; 2,400 tested, under 10 active; inhibition, % at 5.96 µM; shares compounds with PfM18AAP inh-1;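 active means average inhibition across replicates above the hit cutoff set in the earlier primary screen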;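 further: 0% = median of test compound wells and 100% = Z-Phe-Ala-diazomethylketone 1 µM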
Starred values were filed as active, the others as inactive; i = inactive; . = not tested or not shown.

SMILES	PfM18AAP inh-1	DNA FID counter	Rce1 inhib	Kir21 inh	PfM18AAP inh-2	CTSL1 confirm
COc1ccc2c(c1OC)C(=O)OC2CC(=O)c1ccc(O)c(O)c1 (configuration not stated)	43*	-4	i	0.66	19	0
Cc1cc(C)nc(N/N=C/c2ccco2)n1	22	0	i	1.4	.	.
CC(CCc1ccc(O)cc1)NCCc1ccc(O)c(O)c1 (configuration not stated)	.	.	i	1.9	.	.
Cc1nc2ccc(S(=O)(=O)NCC(=O)NC(C)c3ccccc3)cc2s1 (configuration not stated)	33*	-10	i	-0.75	-31	3
O=C1c2ccccc2C(=O)N1CCc1ccccn1	-14	1	i	-1.2	.	.
CC(=O)Nc1ccc(NC(=O)CSc2nnc(NC(=O)c3cccc(F)c3)s2)cc1	2	-4	i	-0.71	.	.
NNc1nc2ccc(F)cc2s1	37*	2	i	1.2	29*	0
COC(=O)CN(n1cnnc1)S(=O)(=O)c1ccc(C)cc1	84*	3	i	1.2	79*	-13
CC(C)CCNC(=O)CCCn1c(=O)[nH]c2ccc(Br)cc2c1=O	4	-6	i	-0.03	.	.
COc1cccc(OC)c1C(=O)NC(=O)Nc1c(F)c(F)c(F)c(F)c1F	-2	-6	i	0.14	.	.
Oc1ccc(/C=N/Nc2nccnc2Cl)c(O)c1	35*	-9	i	-1.6	-7	3
CCOC(=O)c1c(NC(=O)COC(=O)CNC(=O)c2ccc(Cl)cc2Cl)sc(C(=O)N(C)C)c1C	.	.	i	0.37	.	.
Fc1ccc(Nc2ncnc3sccc23)cc1	2	-3	i	2.4	.	.
CN(C)CCN(C(=O)CCc1ccccc1)c1nc2c(F)cc(F)cc2s1	-3	-3	i	-0.18	.	.
COC(=O)c1cn(C(=O)c2cc(OC)cc(OC)c2)c2ccccc12	-1	-4	i	1.1	.	.
COc1ccc(/C=C/C(=O)NC(=S)Nc2ccc(Br)cn2)cc1	3	-4	i	0.15	.	.
COc1ccc(-c2ccc3oc(-c4ccc(OC)cc4)c(C#CC4(O)CCCCC4)c3c2)cc1	.	.	i	0	.	.
COc1ccc(S(=O)(=O)Oc2ccccc2C(=S)N2CCOCC2)cc1	45*	-18	.	-0.61	-13	4
N#CC(C(N)=O)=C1CCCCC1	-5	0	i	-0.07	.	.
Cc1ccc(/C=N/Nc2nncn2N)cc1	40*	1	i	0.86	-17	1
O=C(NNC(=S)Nc1ccccc1)Nc1ccccc1	53*	-4	i	1.9	18	-6
S=C(Nc1ccc(Br)cc1Cl)Nn1cnnc1	77*	0	i	-1.5	80*	2
O=C(CSc1nc2ccccc2o1)N/N=C/c1ccc(O)c(O)c1	62*	-1	i	-0.43	52*	-3
C/C(=N/N=C(/C)c1cccs1)c1cccs1	7	-1	i	-0.61	.	.
Cc1c(C)c2ccc(OC(C)C(=O)NCCN3CCOCC3)c(C)c2oc1=O (configuration not stated)	1	2	i	0.03	.	.
SMILES	PfM18AAP inh-1	DNA FID counter	Rce1 inhib	Kir21 inh	PfM18AAP inh-2	CTSL1 confirm
COc1ccccc1NS(=O)(=O)c1cc(NC(=O)C2CC2)ccc1N1CCOCC1	42*	-17	i	-0.17	-27	1
CC(=O)NCc1ccc(-c2csc(N)n2)s1	37*	1	i	-0.8	-52	-6
N#CC1=C(N)Oc2n[nH]c(-c3cccnc3)c2C1c1ccc([N+](=O)[O-])o1 (configuration not stated)	33*	6	i	-0.13	-36	-5
CCN1/C(=C/C=C/C=C/C=C/c2sc3ccccc3[n+]2CC)Sc2ccccc21	40*	-17	i	0.83	-2	3
C(=N\Nc1ccc2nncn2n1)/c1ccco1	34*	-1	i	0.28	3	2
CCN(CC)P(=O)(Nc1ccc([N+](=O)[O-])cc1)c1c(C)nn(CCC#N)c1NC(=O)c1ccc(Cl)cc1 (configuration not stated)	58*	-32	i	-0.07	8	-1
Cc1cc(Cl)cc(C)c1OCCNCc1ccccc1	1	24	i	-11	.	.
Cc1csc(NC(=O)CSc2nnc(-c3cc(C)on3)o2)n1	19	-5	i	0.45	.	.
NNc1nc(-c2ccccc2Cl)nc2ccccc12	45*	7	i	-1.8	-4	-4
O=C(Nc1cc(Cl)ccc1Cl)Nn1cnnc1	87*	-3	i	0.86	89*	5
Cc1cc(C)n(-c2nc3ccccc3n3cnnc23)n1	1	-1	i	0	.	.
CN1C(=O)c2c(sc3c2CCCC3)NC1c1ccccc1O (configuration not stated)	34*	-8	i	-0.76	-24	-1
C=CCn1c(-c2ccoc2)n[nH]c1=S	49*	2	i	0.36	-20	-1
O=C(c1ccc(COc2ccc(Cl)cc2Cl)o1)N1CCCC1	-3	-45	i	-2.1	.	.
CCOC(=O)N1CCN(C(=O)CN(c2cccc(C(F)(F)F)c2)S(=O)(=O)c2ccccc2)CC1	37*	-35	i	0.05	-62	-4
COc1cc(CCC(=O)OCC(=O)Nc2ccc(C)cc2Cl)cc(OC)c1OC	-13	-38	i	-1.5	.	.
O=C(N/N=C/c1ccc(O)c(O)c1)c1cc(-c2ccccc2)nc2ccccc12	61*	-7	i	-0.7	48*	-5
Cc1cc(C)nc(SCNC(=O)c2ccc(Cl)cc2)n1	51*	-3	i	1.1	-29	0
O=C(COc1ccc(Br)cc1Cl)Nn1cnnc1	43*	-4	i	-0.9	42*	-2
CC(C)c1c(C(=O)N/N=C/c2cccs2)nnn1-c1nonc1N	3	-16	i	-0.17	.	.
COc1cc2ccc3c(CCN(C)C)cc(OC)c(OC)c3c2cc1OC	0	2	i	-0.46	.	.
CCOC(=O)c1ccc(NC(=O)Nn2cnnc2)cc1	72*	-10	i	-0.3	64*	1
COc1ccc(NC2CCCN(C(=O)C3(C)CCCCC3)C2)cc1OC (configuration not stated)	13	-19	i	-0.3	.	.
CN(CC(=O)NCCCc1ccccc1)Cc1ccc(Br)cc1	2	-12	i	-2.9	.	.
Cc1cccnc1NC(=S)NCc1ccco1	32*	-4	i	0.52	-20	-5
COc1cc(/C=N/Nc2nn3cnnc3c3ccccc23)ccc1O	5	-4	i	-1.2	.	.
N#Cc1c(-c2ccccc2)cc(-c2ccccc2)nc1SCC(=O)NCC(=O)O	38*	-21	i	1.8	-11	3
